From PubChem BioAssay (NCI)
“And” between values parts separate entries of the source, which are not always exact repeats. Identical values can stand only once. Compounds without any hit were thinned out: in the full panel of roughly 83,000, 20% have a hit.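 Negative percent growth values reflect cell death: -40 means 40% of the cells present at the start died, and -100 means all died.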 The source made the active and inactive calls. Rule for the calls: active = growth percent below 10; inactive = the rest.

How the values were obtained:
Assay in all cases: NCI-60 one-dose screen, 48 h (100 = growth as untreated, 0 = no growth, -100 = all killed)
Settings in all cases: 10 µM unless noted
HCT-15 colon = test system: HCT-15 colon
HT29 colon = test system: HT29 colon
SNB-75 CNS = test system: SNB-75 CNS
SNB-19 CNS = test system: SNB-19 CNS
U251 CNS = test system: U251 CNS
PC-3 prostate = test system: PC-3 prostate
LOX IMVI melanoma = test system: LOX IMVI melanoma
SK-MEL-28 melanoma = test system: SK-MEL-28 melanoma
SK-MEL-2 melanoma = test system: SK-MEL-2 melanoma
EKVX NSCLC = test system: EKVX NSCLC
SN12C renal = test system: SN12C renal
UO-31 renal = test system: UO-31 renal
TK-10 renal = test system: TK-10 renal
ACHN renal = test system: ACHN renal
CAKI-1 renal = test system: CAKI-1 renal
A498 renal = test system: A498 renal
CCRF-CEM leukemia = test system: CCRF-CEM leukemia
MOLT-4 leukemia = test system: MOLT-4 leukemia
UACC-62 melanoma = test system: UACC-62 melanoma

Measured: growth

N#Cc1ccc([N+](=O)[O-])o1
inactive: HCT-15 colon 104% | HT29 colon 93.9% | SNB-75 CNS 109% | SNB-19 CNS 101% | U251 CNS 90% | PC-3 prostate 93.3% | LOX IMVI melanoma 108% | SK-MEL-28 melanoma 106% | SK-MEL-2 melanoma 91% | EKVX NSCLC 105% | SN12C renal 106% | UO-31 renal 92.6% | TK-10 renal 108% | ACHN renal 104% | CAKI-1 renal 104% | A498 renal 98.5% | CCRF-CEM leukemia 102% | MOLT-4 leukemia 99.5%

O=C(Nc1ccccc1)Oc1c(Cl)c(Cl)c(Cl)c(Cl)c1Cl
inactive: HCT-15 colon 102% and 99.8% | HT29 colon 104% and 96.6% | SNB-75 CNS 93.1% and 77.4% | SNB-19 CNS 93.5% and 100% | U251 CNS 99% and 100% | PC-3 prostate 95.6% and 93.6% | LOX IMVI melanoma 99% and 93.1% | SK-MEL-28 melanoma 119% and 101% | SK-MEL-2 melanoma 95.6% and 101% | EKVX NSCLC 97.7% and 87.2% | SN12C renal 99.4% and 92.7% | UO-31 renal 73.9% and 83.2% | TK-10 renal 100% | ACHN renal 99.1% and 93.6% | CAKI-1 renal 93.1% and 89.7% | A498 renal 95.9% and 76.8% | CCRF-CEM leukemia 93.6% and 101% | MOLT-4 leukemia 90.8% and 96.1%

CCC1OC(OC)C=CC1=O (stereo not given)
inactive: HCT-15 colon 109% | HT29 colon 113% | SNB-75 CNS 95% | SNB-19 CNS 91.5% | U251 CNS 113% | PC-3 prostate 97.1% | UACC-62 melanoma 85% | LOX IMVI melanoma 103% | SK-MEL-28 melanoma 106% | SK-MEL-2 melanoma 129% | EKVX NSCLC 89% | SN12C renal 94.7% | TK-10 renal 110% | A498 renal 90.3% | CCRF-CEM leukemia 94.5% | MOLT-4 leukemia 103%

CC(C)c1ccc2nc3ccc(C(=O)NCCN4CCN(c5ccccc5)CC4)cn3c(=O)c2c1
inactive: HCT-15 colon 44.5% | HT29 colon 38.8% | SNB-75 CNS 60.4% | SNB-19 CNS 78.8% | U251 CNS 38.2% | PC-3 prostate 56.3% | UACC-62 melanoma 62% | LOX IMVI melanoma 56.1% | SK-MEL-28 melanoma 69.7% | SK-MEL-2 melanoma 75.4% | EKVX NSCLC 74.5% | SN12C renal 69.9% | TK-10 renal 93.9% | ACHN renal 72.1% | CAKI-1 renal 63.4% | A498 renal 81.8% | CCRF-CEM leukemia 50.7% | MOLT-4 leukemia 38%

N#CSCC(=O)c1ccc(Cl)cc1
active: HT29 colon -19.4%
inactive: HCT-15 colon 18.1% | SNB-75 CNS 33% | SNB-19 CNS 81.9% | U251 CNS 31.9% | PC-3 prostate 45.5% | LOX IMVI melanoma 12.3% | SK-MEL-28 melanoma 73.4% | SK-MEL-2 melanoma 80.8% | EKVX NSCLC 82.6% | SN12C renal 33.6% | UO-31 renal 28.3% | TK-10 renal 82.7% | ACHN renal 52% | A498 renal 83.7% | CCRF-CEM leukemia 52.5% | MOLT-4 leukemia 65.4%

S=C(NCCNC(=S)[S][Sn]([c]1ccccc1)([c]1ccccc1)[c]1ccccc1)[S][Sn]([c]1ccccc1)([c]1ccccc1)[c]1ccccc1
active: HCT-15 colon -73.8% | HT29 colon -93.1% | SNB-75 CNS -60.8% | SNB-19 CNS -92.8% | U251 CNS -100% | PC-3 prostate -82.5% | UACC-62 melanoma -64.1% | LOX IMVI melanoma -86.5% | SK-MEL-28 melanoma -98.8% | SK-MEL-2 melanoma -93.1% | EKVX NSCLC -91.4% | SN12C renal -79.7% | UO-31 renal -100% | TK-10 renal -100% | CAKI-1 renal -71.3% | CCRF-CEM leukemia -35.3% | MOLT-4 leukemia -32.8%

CCC(CC)COC(=O)c1ccc(O)c(O)c1
inactive: HCT-15 colon 49.2% | HT29 colon 96.8% | SNB-75 CNS 75% | SNB-19 CNS 74.6% | U251 CNS 50.9% | PC-3 prostate 33.8% | UACC-62 melanoma 76.8% | LOX IMVI melanoma 69.2% | SK-MEL-28 melanoma 95.1% | SK-MEL-2 melanoma 85.6% | EKVX NSCLC 93.7% | SN12C renal 45.8% | UO-31 renal 26.3% | TK-10 renal 82.5% | ACHN renal 72.5% | CCRF-CEM leukemia 15.2% | MOLT-4 leukemia 30.3%

N[C@H](C(=O)O)[C@@H]1CC(Cl)=NO1
inactive: HCT-15 colon 15.9% [20 µM] | HT29 colon 17.3% [20 µM] | SNB-75 CNS 27.3% [20 µM] | SNB-19 CNS 30.6% [20 µM] | U251 CNS 26.8% [20 µM] | PC-3 prostate 31% [20 µM] | LOX IMVI melanoma 13.2% [20 µM] | SK-MEL-28 melanoma 34.7% [20 µM] | SK-MEL-2 melanoma 46.3% [20 µM] | EKVX NSCLC 23.6% [20 µM] | SN12C renal 19.6% [20 µM] | UO-31 renal 34.8% [20 µM] | TK-10 renal 24.7% [20 µM] | A498 renal 13.6% [20 µM] | CCRF-CEM leukemia 19% [20 µM] | MOLT-4 leukemia 23.5% [20 µM]

O=C(/C=C/C=C/c1ccccc1)c1ccco1
inactive: HCT-15 colon 92.2% | HT29 colon 85.4% | SNB-75 CNS 83% | SNB-19 CNS 92.5% | U251 CNS 56.4% | PC-3 prostate 85.9% | UACC-62 melanoma 72.1% | LOX IMVI melanoma 64.8% | SK-MEL-28 melanoma 123% | SK-MEL-2 melanoma 103% | EKVX NSCLC 112% | SN12C renal 99.8% | UO-31 renal 62.6% | TK-10 renal 128% | CAKI-1 renal 97.3% | A498 renal 106% | CCRF-CEM leukemia 30.2%

CC(=O)Nc1cccc2cc(O)ccc12
inactive: HCT-15 colon 112% and 107% and 99.9% | HT29 colon 115% and 107% and 95.8% | SNB-75 CNS 91.4% and 101% and 75.3% | SNB-19 CNS 106% and 94.8% | U251 CNS 108% and 102% and 101% | PC-3 prostate 104% and 96.3% and 80.3% | LOX IMVI melanoma 104% and 106% | SK-MEL-28 melanoma 110% and 111% and 104% | SK-MEL-2 melanoma 125% and 101% | EKVX NSCLC 101% and 120% and 99.3% | SN12C renal 107% and 94.4% and 97.2% | UO-31 renal 94.6% and 89.5% and 75.1% | TK-10 renal 123% and 99.7% and 97.9% | ACHN renal 104% and 109% and 100% | CAKI-1 renal 129% and 93.5% | A498 renal 99.2% and 108% and 109% | CCRF-CEM leukemia 98.1% and 101% and 104%

CN1c2ccccc2C(C)(C)C12C=Cc1cc(O)ccc1O2 (stereo not given)
active: CCRF-CEM leukemia -16.8% | MOLT-4 leukemia -17.6%
inactive: HCT-15 colon 43.1% | HT29 colon 55.9% | SNB-75 CNS 43.1% | SNB-19 CNS 61.1% | U251 CNS 52.9% | PC-3 prostate 37.8% | LOX IMVI melanoma 47.2% | SK-MEL-28 melanoma 64.5% | SK-MEL-2 melanoma 57.5% | EKVX NSCLC 105% | SN12C renal 48.7% | TK-10 renal 80.7% | CAKI-1 renal 65.9% | A498 renal 26%

CC(C)(C)CC(C)(C)c1ccc(OCCSC(=N)N)cc1
inactive: SNB-75 CNS 77.7% | SNB-19 CNS 87% | U251 CNS 12.3% | PC-3 prostate 72.2% | UACC-62 melanoma 66.5% | SK-MEL-2 melanoma 96.4% | EKVX NSCLC 51.8% | SN12C renal 53.7% | UO-31 renal 37.2% | TK-10 renal 72.3% | CAKI-1 renal 71.3% | A498 renal 60.2%
active: HCT-15 colon 1.48% | HT29 colon 2.71% | LOX IMVI melanoma 8.68% | SK-MEL-28 melanoma -72.7% | MOLT-4 leukemia 9.3%

Oc1c(Cl)c2ccccc2c2ccccc12
inactive: HCT-15 colon 112% | HT29 colon 103% | SNB-75 CNS 88.2% | SNB-19 CNS 99.1% | U251 CNS 113% | PC-3 prostate 97.5% | UACC-62 melanoma 107% | LOX IMVI melanoma 98% | SK-MEL-28 melanoma 108% | SK-MEL-2 melanoma 96.9% | EKVX NSCLC 117% | SN12C renal 98.5% | TK-10 renal 84.8% | ACHN renal 100% | CAKI-1 renal 111% | A498 renal 122% | CCRF-CEM leukemia 112%

CCOc1ccc(-c2nc3ccc(-c4nc5ccc(N6CCN(C)CC6)cc5[nH]4)cc3[nH]2)cc1
active: HT29 colon -68.3% | SNB-75 CNS -90.2% | SNB-19 CNS -96.2% | U251 CNS -98.1% | PC-3 prostate -47.8% | UACC-62 melanoma -96.5% | LOX IMVI melanoma -88% | SK-MEL-28 melanoma -88.6% | SK-MEL-2 melanoma 4.1% | EKVX NSCLC -75.5% | SN12C renal -91.4% | TK-10 renal -84.9% | ACHN renal -33.8% | CAKI-1 renal -43.8% | A498 renal -91.6% | CCRF-CEM leukemia 4.03%
inactive: HCT-15 colon 23.7%

CN(C)c1ccc(/C=N/N=C(\C#N)[S][Sn]([Cl])([c]2ccccc2)[c]2ccccc2)cc1
inactive: HT29 colon 19.2% | SNB-19 CNS 89.6% | U251 CNS 57.3% | PC-3 prostate 68.6% | SK-MEL-2 melanoma 40.3% | EKVX NSCLC 44% | SN12C renal 28.8% | CAKI-1 renal 46.4% | A498 renal 32%
active: HCT-15 colon -30.6% | SNB-75 CNS 8.38% | LOX IMVI melanoma -92.8% | SK-MEL-28 melanoma -48.7% | TK-10 renal -24.1% | ACHN renal -51% | CCRF-CEM leukemia -20.2% | MOLT-4 leukemia 6.2%
